Only some compounds are listed: those with a hit (about 5.8% of all), similar ones and a draw of the others.
SW480 rereplic: induces DNA re-replication in SW480 colon adenocarcinoma cells | hit rate 1.8% among 340,000 | Potency, µM (top dose mostly 46.1 µM), inactives show at the highest dose re-replication activation, hits mostly activators | AID 624297 | SW480 DNA re-replication, Hoechst DNA content imaging, 48 h; further: % of control where 0% means no effect; nearly all actives have a fitted effect of over 55% in size
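Quantitative HTS format with DMSO vehicle controls; 48 hr drug incubation at 37 C, then 40 min Hoechst staining and scanning imager measurement at 405 nm excitation.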
PINK1 modulator: PINK1 expression modulation | PINK1 immunofluorescence, high-content cytometry, 24 h | Potency, µM (series often up to 76.6 µM), without a hit: at the top dose activation (PINK1 increase), hits mostly activators | hit rate 0.2% among 410,000 | AID 624263; active means well fitted activation curve with a large enough effect; inconclusive means small, poorly fitted or top-dose-only effect; cell line not stated here; further: % of control where 0% means no effect; nearly all actives have a fitted effect of over 65% in size
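PINK1 protein, normally rapidly degraded, was detected by immunofluorescence after 24 hour compound treatment of a stable cell line. Titration data (5 concentrations) came from laser-scanning cytometry, with CCCP-treated wells as controls.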
KB-3-1 cytotox: kills parental KB-3-1 adenocarcinoma cells. AID 1347075. Potency, µM (titrated, usually from 46.1 µM), most hits filed as cytotoxic. KB-3-1 viability, CellTiter-Glo ATP luminescence, 72 h. hit rate 1.4% among 400,000; further: on the % scale 0 is the no-effect control and ±100 the full control effect; nearly all actives have a fitted effect of over 60% in size
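Cells are dispensed, compounds pinned in, plates held at 37 °C for 72 h, then CellTiter-Glo is added and luminescence read after 10 minutes. Cell line: parental KB-3-1 in phenol-red-free DMEM, 10% FBS.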
MCF10A rereplic: inducers of DNA re-replication in MCF 10A breast cells | hit rate 2.9% among 350,000 | MCF 10A DNA re-replication, Hoechst nuclear intensity, 48 h | Potency, µM (doses to about 46.1 µM), inactives show at the highest dose activity, positive = re-replication, hits mostly activators; further: % of control where 0% means no effect; nearly all actives have a fitted effect of over 50% in size
ALOX12 inh: ALOX12 (human) lipoxygenase inhibition | purified 12hLO, xylenol orange hydroperoxide absorbance | P18054 | Potency, µM (highest dose often 108 µM), for inactives: at the highest dose activity change, negative = inhibition, actives largely listed as inhibitors | hit rate 1.1% among 580,000; further: on the % scale 0 is the no-effect control and ±100 the full control effect
Target sequence (P18054 whole entry, looked up): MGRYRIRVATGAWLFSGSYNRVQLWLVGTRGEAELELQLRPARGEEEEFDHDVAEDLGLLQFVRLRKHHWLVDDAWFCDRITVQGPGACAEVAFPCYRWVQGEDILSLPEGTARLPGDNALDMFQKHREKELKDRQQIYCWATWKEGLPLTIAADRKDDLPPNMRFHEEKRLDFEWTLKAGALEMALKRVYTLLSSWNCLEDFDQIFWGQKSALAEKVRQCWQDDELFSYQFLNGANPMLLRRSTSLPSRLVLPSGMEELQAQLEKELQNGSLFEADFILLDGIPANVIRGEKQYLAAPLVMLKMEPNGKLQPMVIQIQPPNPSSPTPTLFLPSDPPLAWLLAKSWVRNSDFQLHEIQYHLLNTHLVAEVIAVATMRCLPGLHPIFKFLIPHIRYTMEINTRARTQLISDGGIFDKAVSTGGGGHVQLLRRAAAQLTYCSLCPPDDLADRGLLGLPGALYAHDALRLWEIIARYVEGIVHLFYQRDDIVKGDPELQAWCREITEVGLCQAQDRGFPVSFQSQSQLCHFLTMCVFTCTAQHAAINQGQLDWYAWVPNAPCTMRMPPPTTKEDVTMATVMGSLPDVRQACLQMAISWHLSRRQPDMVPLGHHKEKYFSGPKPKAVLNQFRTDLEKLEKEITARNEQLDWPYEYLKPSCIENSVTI
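Hydroperoxide product was detected by ferrous iron/xylenol orange as the 573 to 405 nm absorbance ratio. Arachidonic acid at 40 uM (final) was turned over for 30 min at room temperature by 150 nM human 12hLO, pH 7.0 Hepes buffer, after 15 min compound preincubation.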
KB-V1 MDR tox: KB-V1 MDR subline cytotoxicity; KB-V1 MDR cells viability, CellTiter-Glo, 72 h; Potency, µM (highest dose often 46.1 µM), actives largely listed as cytotoxic; hit rate 3.4% among 400,000; further: on the % scale 0 is the no-effect control and ±100 the full control effect; nearly all actives have a fitted effect of over 60% in size
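In this primary screen, KB-V1 cells overexpressing P-gp are incubated with library compounds (lowest to highest concentration) for 72 h at 37 degrees C before a luminescent ATP viability read.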
The depositor's hits bear a star; i = inactive; ? = inconclusive; nt = no result shown; [ ] = dose if it differs, or a comment. Unless noted, the call rests on the fitted dose curve; in most records, active means well fitted curve in the direction sought with a large enough effect; inconclusive means small, poorly fitted or top-dose-only effect, or another doubt; inactive means no such curve, though single readings can be large; an effect the other way counts as inactive or inconclusive. Potency means the concentration at half of the fitted maximal effect.

SMILES | SW480 rereplic | PINK1 modulator | KB-3-1 cytotox | MCF10A rereplic | ALOX12 inh | KB-V1 MDR tox
O=[N+]([O-])c1cc(S(=O)(=O)NCCCN2CCOCC2)ccc1Cl | ? | -1% | i | 16µM* | -20% | i
O=C(NCCc1ccccc1)c1cccc2c1C(=O)N(C1CCCCC1)C2 | -19% | 1% | i | 0% | -6% | i
COc1cc(C=O)cc(Cl)c1OCc1ccc(C(=O)O)cc1 | nt | nt | nt | nt | -11% | nt
Cc1c(C(=O)OCC2CCCO2)[nH]c2c1C(=O)CC(c1ccc(N(C)C)cc1)C2 (stereo unspecified) | 23% | 2% | ? | 15% | 6.3µM* | 21µM*
CC1=NN(C(=O)c2ccc(Cn3nc(C)c([N+](=O)[O-])c3C)cc2)C(O)(C(F)(F)F)C1 (stereo unspecified) | 16% | 4%[38.3 µM] | i | ? | 12% | 9.2µM*
COc1cc(/C=N/OCC(=O)Nc2ccc(OC(F)F)cc2)ccc1OCc1ccccc1 | ? | 6% | 23µM* | ? | -4% | 8.2µM*
COc1cc(/C=N\NC(=O)c2ccc(Cn3nc([N+](=O)[O-])c(Cl)c3C)o2)ccc1O | 0% | 8% | i | 2% | 194% | i
CCCn1nc(NC(=O)CC(C)C)c2cc3cccc(C)c3nc21 | 10µM* | 6% | i | 10µM* | 64% | i
COC(=O)c1sc(=S)n(-c2cccc(C)c2C)c1N | nt | nt | nt | nt | 3% | nt
Cc1ccccc1-n1c(C)nnc1SCc1nc2ccccc2o1 | nt | nt | nt | nt | -11% | nt
Cc1[nH]n(-c2ccccc2)c(=O)c1/C=N/N(C)c1ccccc1 | ? | 2% | i | -63% | ? | 15µM*
CC(C)(C)c1ccc(/C=N/Nc2nncn2N)cc1 | 26% | 1% | i | 12µM* | 16% | i
CCCCNC(=O)c1ccc(-c2nc(CN3CCc4ccccc43)c(C)o2)cc1 | nt | 4% | ? | nt | -19% | 5.2µM*
Cc1ccc2nc(-c3ccco3)c(Nc3ccccc3)n2c1 | ? | 1% | i | 11% | 5% | 10µM*
CCOc1cccc(C(=O)NCc2nc(-c3cccs3)no2)c1 | nt | nt | nt | nt | -15% | nt
CCn1nc(NS(=O)(=O)c2ccccc2[N+](=O)[O-])c2cc3cccc(C)c3nc21 | -10% | 1% | i | 8% | 8% | i
CCOC(=O)c1c(CSc2ccccc2)oc2ccc(O)cc12 | 0% | 7% | i | 18µM* | ? | i
Cc1cccc(C(=O)N2CCN(Cc3ccc(-c4cccc(F)c4)s3)CC2)n1 | nt | nt | nt | nt | 31% | nt
OCCCn1c(-c2ccc(F)cc2)csc1=Nc1ccc(F)cc1 | nt | 2% | i | nt | ? | i
COc1cc(CCC(=O)Nc2ccc(S(=O)(=O)N3CCCC3)cc2)cc(OC)c1OC | -10% | 2% | i | 12% | ? | i
COc1ccc(C(=O)NN(C)c2nc(C(F)(F)F)nc3ccccc23)cc1 | ? | 6% | 0.82µM* | 0.033µM* | -19% | 0.73µM*
Cc1ccc(NC(=O)CN2CCc3ccccc3C2)cc1S(=O)(=O)N1CCOCC1 | 8% | 4% | i | -5% | -3% | 8.2µM*
O=C1CC(c2ccccc2)=NN1c1nc(-c2ccccc2)cs1 | 0% | -3% | i | 16µM* | -26% | i
CC(Sc1n[nH]c(N)n1)C(=O)C12CC3CC(CC(C3)C1)C2 (stereo unspecified) | -18% | -1% | i | 6% | 1% | i
O=C(O)CSc1cc(NS(=O)(=O)c2cccc([N+](=O)[O-])c2)c2ccccc2c1O | 21µM* | 13% | ? | 2.1µM* | ? | 5.8µM*
SMILES | SW480 rereplic | PINK1 modulator | KB-3-1 cytotox | MCF10A rereplic | ALOX12 inh | KB-V1 MDR tox
Oc1ccccc1-c1nc2c3ccccc3c3ccccc3c2[nH]1 | ? | ? | i | 18µM* | -5% | i
Cc1cnc(-c2ccccc2)n1C1CCCN(C(=O)C(C)C)C1 (stereo unspecified) | nt | nt | nt | nt | 43% | nt
O=C(Nc1cnc2ccccc2c1)c1ccncc1 | 1% | 2% | i | 24% | 5% | i
Cc1ccc2c(c1)Oc1ccc(NC(=O)CCl)cc1C(=O)N2 | 2.3µM* | 0% | 5.8µM* | 5.8µM* | ? | 9.2µM*
CCN(CC)C(=O)C1CCN(Cc2cccc(OCc3ccccc3)c2)CC1 | 0% | 1% | i | 2% | ? | ?
CC1=C(C#N)C(NC(=O)CCC2CCCCC2)(C(F)(F)F)C(=O)N1 (stereo unspecified) | nt | nt | nt | nt | 25% | nt
COc1ccc(NC(=O)Cc2ccsc2)cc1S(=O)(=O)N1CCCCC1 | 0% | 6% | i | -3% | -8% | 21µM*
COc1cccc(CNC(=O)c2cc(Sc3cccc(Cl)c3)nc3ccccc23)c1 | nt | -3% | i | nt | -6% | i
Cc1ccc(C(=O)N2CCCC3(C2)NC(=O)N(Cc2ccc(Cl)cc2)C3=O)cc1F (stereo unspecified) | nt | nt | nt | nt | -9% | nt
CN(C)S(=O)(=O)c1ccc(Cl)c(C(=O)Nc2cc(Cl)cc3cccnc23)c1 | nt | nt | nt | nt | 2% | nt
NC(=S)NNC(=O)[C@@H]1CCCC[C@@H]1C(=O)O | 0.52µM* | 2% | i | -8% | nt | i
Cc1ccccc1N1CCN(c2nc(-c3cccnc3)nc3ccccc23)CC1 | nt | nt | nt | nt | 25% | nt
O=c1c2ccccc2nc(COc2ccccc2)n1/N=C/c1ccc(O)c(O)c1 | 4% | 1% | ? | 1% | 3.5µM* | ?
Cc1cc(C)nc(N2CCCC(C(=O)NCc3ccccc3)C2)n1 (stereo unspecified) | -7% | -2% | i | -1% | -24% | i
Cc1cc(C)cc(NC(=S)N(Cc2ccc(Br)cc2)Cc2ccc(C(=O)O)cc2)c1 | 2% | -1% | i | ? | 28µM* | i
O=C(Nc1cc(F)ccc1F)c1cnc(N2CCCCC2)c2ccccc12 | nt | nt | nt | nt | -16% | nt
O=C1NC(Cc2ccc(O)cc2)c2nc3cc(F)ccc3c(=O)n2-c2cc3ccccc3cc21 (stereo unspecified) | nt | 1% | 15µM* | nt | 0% | ?
O=C(CN(CC(=O)Nc1ccc(Br)cc1)CC(=O)Nc1ccc(Br)cc1)Nc1ccc(Br)cc1 | nt | nt | nt | nt | 11µM* | nt
CCCCn1nc(NC(=O)c2cccc(Cl)c2)c2cc3cccc(C)c3nc21 | nt | 0% | nt | nt | -6% | nt
Cc1ccc2nc(-c3cccc(NS(C)(=O)=O)c3)cc(-c3ccccc3)c2c1 | ? | -2% | ? | ? | -19% | 18µM*
COc1ccc(C(=O)NN(C)c2nc(-c3ccccc3)nnc2C(F)(F)F)cc1 | 4% | 10% | i | 9% | -21% | i
Clc1cc(CNCCc2cccs2)cc2c1OCCCO2 | nt | nt | nt | nt | -20% | nt
